Here are results for 39 compounds from PubChem BioAssay (NCATS).

Molecules are shown by their SMILES. Records with an inconclusive call do not appear. Entries that show only a call come without a potency. Unmarked numbers belong to inactive results. Activity calls are given as the source filed them. Calls follow the shape of the dose curve; as a rule, active = well fitted inhibition curve with a large enough effect; inconclusive = small, poorly fitted or top-dose-only effect; inactive = flat fitted curve, though single readings scatter.
Potency is read from the fitted curve at half-maximal effect.

Chain of Calcium and integrin-binding protein 1 (Homo sapiens) (Q99828 whole entry, looked up): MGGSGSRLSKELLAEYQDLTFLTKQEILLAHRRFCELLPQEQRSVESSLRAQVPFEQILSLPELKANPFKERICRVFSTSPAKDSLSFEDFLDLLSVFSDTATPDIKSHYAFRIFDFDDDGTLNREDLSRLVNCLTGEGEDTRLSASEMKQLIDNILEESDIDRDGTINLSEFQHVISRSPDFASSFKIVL

The target of this assay is Calcium and integrin-binding protein 1 (Homo sapiens) (UniProt Q99828). The experiment in a line: Primary qHTS for Identification of Calcium Integrin Binding Protein 1 (CIB1) Competitor (AID 1508620).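 As to activity change, negative = inhibition: GST tagged CIB1 binding a fluorescein labelled alphaIIb integrin peptide tracer; top concentration of the series differs between compounds.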 Particulars: CIB1-GST / FITC-alphaIIb peptide fluorescence polarization; series mostly up to 57.7 µM. In a few lines:
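CIB1-GST (1 uM final) and compound incubated 15 min at room temperature before adding FITC-alphaIIb peptide tracer (100 nM final). Competition for binding read by fluorescence polarization (ex 480, em 540) after another 15 min at room temperature.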
(Quantitative high-throughput screening tests each substance at several concentrations.)
Regarding `CC(C)(O)/C=C1/C(=O)C(C)(C)C(=O)C(C)(C)C1(O)O[C@@H]1O[C@H](COC(=O)c2cc(O)c(O)c(O)c2)[C@@H](O)[C@H](O)[C@H]1O` (some centres undefined), the Potency result is “inactive”.

For the compound `COC(=O)C1(Cc2ccc(O)cc2)OC(=O)C(OC)=C1c1ccc(O)cc1` (centres undefined), the Potency result was “inactive”. As to `NCc1c[nH]c(=S)n1C1CCc2c(F)cc(F)cc2C1` (centres undefined), the Potency entry is “inactive”. The same measure, in the same setting: the entry for `CNC(=O)c1ccc2cc([C@@]3(O)CCn4cncc43)ccc2c1` is “inactive”; for `C=C1CC23CC1(O)CCC2C1=CC2OC(=O)C(C)(C2O)C1C3C(=O)O` (centres undefined) it is “inactive”; for `C=CC(C)(C)O[C@@H]1O[C@H](CO[C@@H]2OC[C@](O)(CO)[C@H]2O)[C@@H](O)[C@H](O)[C@H]1O` it is “inactive”. Turning to `COC(=O)C1=COC(OC2OC(CO)C(O)C(O)C2O)C2C1CC(OC(=O)C(O)CC(=O)O)C2C` (centres undefined), the Potency entry was “inactive”.

Turning to `CC(=O)Oc1cc2c(s1)CCN([C@H](C(=O)C1CC1)c1ccccc1F)C2`, the Potency entry is “inactive”. Take `CC1(C)CC[C@]2(C(=O)O)CC[C@]3(C)C(=CCC4[C@@]5(C)C[C@H](O)[C@H](O[C@@H]6OC[C@H](O)[C@H](O)[C@H]6O)[C@@](C)(CO)C5CC[C@]43C)[C@@H]2C1` (some centres undefined): the Potency result is “inactive”. As for `C/C=C(\C)C(=O)O[C@@H]1CC2[C@@H](CC=C3C[C@@H](O[C@H]4C[C@H](OC)[C@H](O[C@H]5C[C@H](OC)[C@H](O[C@H]6C[C@H](OC)[C@H](O[C@H]7C[C@@H](OC)[C@H](O[C@@H]8O[C@H](CO)[C@@H](O)[C@H](O)[C@H]8O)[C@@H](C)O7)[C@@H](C)O6)[C@@H](C)O5)[C@@H](C)O4)CC[C@@]32C)[C@@]2(O)CC[C@H](C(C)=O)[C@@]12C` (some centres undefined), the activity change, negative = inhibition is 0.036% [at 12.4 µM]. In the case of `C/C=C/C=C/C=C/C(=O)O[C@@H]1C=C(CO)C(O)(C(=O)O)[C@@]2(C)CCCC(C)(C)[C@H]12` (some centres undefined), the Potency result is “inactive”. Consider `C[C@]12C=CC(=O)C=C1CC[C@@H]1[C@@H]2[C@@H](O)C[C@@]2(C)[C@H]1CC[C@]2(O)C(=O)COC(=O)CCC(=O)O`, for which the Potency result was “inactive”. In the case of `C=C1C[C@]23C[C@H]1CC[C@H]2[C@@]12C=C[C@H](O)[C@@](C)(C(=O)O1)[C@H]2[C@@H]3C(=O)O`, the Potency entry was “inactive”. On the same count and under the same terms, the entry for `C[C@@H]1O[C@@H](O[C@H]2[C@H](OC(=O)C34CCC(C)(C)CC3C3=CCC5C6(C)CC(O)C(O[C@@H]7O[C@H](CO)[C@@H](O)[C@H](O)[C@H]7O)C(C)(C(=O)O)C6CCC5(C)C3(CO)CC4)O[C@H](C)[C@H](O)[C@@H]2O)[C@H](O)[C@H](O)[C@H]1O[C@@H]1OC[C@@H](O)[C@H](O)[C@H]1O` (some centres undefined) is “inactive”. Regarding `C=C1CCC2C(C)(COC3OC(COC(=O)CC(=O)O)C(O)C(O)C3O)CCCC2(C)C1CCC1=CCOC1=O` (centres undefined), the Potency entry was “inactive”. Take `O=C1NCc2nc3ccccc3c(=O)n2C1Cc1c[nH]c2ccccc12` (centres undefined): the Potency entry was “inactive”. Take `CC1=C2CC3OC3(C)CCC3OC3(C)CC2OC1=O` (centres undefined): the Potency entry was “inactive”.

Consider `COc1cc(C[C@H]2COC(=O)[C@@H]2Cc2ccc(O)c(OC)c2)ccc1O`, for which the Potency result is “inactive”.

On to `CC(C)(C)NCc1cc(Nc2ccnc3cc(Cl)ccc23)c2c(c1O)CCCC2`, for which the activity change, negative = inhibition was -3.89% [at 1.07 µM]. Regarding `C=C1CC[C@@H]2[C@](C)(CC[C@H](O)[C@@]2(C)CCC=C(C)C)[C@@H]1Cc1c[nH]c2ccccc12`, the Potency entry is “inactive”.

For the compound `C[C@@H](Nc1cc(NS(=O)(=O)N2CCC2)nc(SCc2cccc(F)c2F)n1)[C@@H](O)CO`, the Potency result was “inactive”. In the case of `CC1CCC2C(C(=O)O)=CC3CC(C)(C)CC132` (centres undefined), the Potency entry is “inactive”. On to `O=C1Nc2ccc(O)cc2O[C@H]1O[C@@H]1O[C@H](CO)[C@@H](O)[C@H](O)[C@H]1O`, for which the Potency entry was “inactive”. As for `CC1CCC23COC(=O)C2=CC(O)CC3C1(C)CCC1=CC(=O)OC1O` (centres undefined), the Potency result was “inactive”.

Regarding `C[C@@H]1O[C@@H](O[C@H]2[C@H](O[C@H]3[C@H](O[C@H]4CC[C@@]5(C)C(CC[C@]6(C)C5CC=C5[C@@H]7CC(C)(C(=O)O)C[C@@H](O)[C@]7(C)CC[C@]56C)[C@@]4(C)CO)O[C@H](C(=O)O)[C@@H](O)[C@@H]3O)O[C@H](CO)[C@H](O)[C@@H]2O)[C@H](O)[C@H](O)[C@H]1O` (some centres undefined), the Potency entry is “inactive”. Same read-out and setting: in the case of `O=C1CC(c2ccc([N+](=O)[O-])cc2)=NN1c1ccccc1` it was “inactive”; in that of `CCC(CCO[C@@H]1O[C@H](CO[C@H]2OC[C@](O)(CO)[C@H]2O)[C@@H](O)[C@H](O)[C@H]1O)C(C)(C)O` (some centres undefined), “inactive”; in that of `CC[C@H]1OC(=O)C[C@@H](O)[C@H](C)[C@@H](O[C@@H]2O[C@H](C)[C@@H](O)[C@H](N(C)C)[C@H]2O)[C@@H](CCN2C[C@H](C)C[C@H](C)C2)C[C@@H](C)C(=O)/C=C/C(C)=C/[C@@H]1CO[C@@H]1O[C@H](C)[C@@H](O)[C@@H](OC)[C@H]1OC`, “inactive”.

Regarding `OC[C@H]1O[C@@H](Oc2cc(O)cc(-c3cc4ccc(O)cc4o3)c2)[C@H](O)[C@@H](O)[C@@H]1O`, the Potency entry is “inactive”. As for `Nc1ncnc2c1ncn2[C@H]1CCCO1`, the Potency result was “inactive”. With `N[C@H]1C[C@H]1c1ccc(-c2cccc(O)c2)cc1`, the Potency entry was “inactive”. Turning to `CC(=O)O[C@@H]1[C@@H](OC(=O)/C=C/c2ccccc2)[C@H](C)O[C@@H](O[C@H]2[C@@H]3C=CO[C@@H](O[C@@H]4O[C@H](CO)[C@@H](O)[C@H](O)[C@H]4O)[C@@H]3[C@@]3(CO)O[C@@H]23)[C@@H]1OC(C)=O`, the Potency entry is “inactive”.

As to `CC(CO[C@@H]1O[C@H](COC(=O)/C=C/c2ccc(O)c(O)c2)[C@@H](O)[C@H](O)[C@H]1O)C1(O)COC(=O)C1` (some centres undefined), the Potency entry was “inactive”. Still for that read-out and setting: the entry for `Cc1nn(C)c2c1C(c1ccc(C(F)(F)F)cc1)C(C#N)=C(N)O2` (centres undefined) is “inactive”; for `CCN[C@@H]1C[C@H](N)[C@@H](O[C@H]2OC(CN)=CC[C@H]2N)[C@H](O)[C@H]1O[C@H]1OC[C@](C)(O)[C@H](NC)[C@H]1O` it is “inactive”. `COc1cc(C(C)=O)ccc1O[C@@H]1O[C@H](CO[C@@H]2O[C@@H](C)[C@H](O)[C@@H](O)[C@H]2O)[C@@H](O)[C@H](O)[C@H]1O`: the Potency result is “inactive”. The same measure, in the same setting: the entry for `C=C(C)[C@@H](C)[C@H]1O[C@]23C[C@]4(CO2)C(CCC2[C@@]5(C)CC[C@H](O[C@@H]6OC[C@H](O)[C@H](O[C@@H]7O[C@H](CO)[C@@H](O)[C@H](O)[C@H]7O)[C@H]6O[C@@H]6O[C@@H](CO)[C@H](O)[C@H]6O)C(C)(C)C5CC[C@]24C)C3[C@@](C)(O)[C@@H]1OC(C)=O` (some centres undefined) is “inactive”. Consider `CC(NC(=O)CC(=O)O)c1nc2ccccc2c(=O)[nH]1` (centres undefined), for which the Potency is 28.2 µM (active). Turning to `C/C=C/C1=CC2=C(CO1)C(=O)[C@](C)(O)[C@H](OC(=O)c1c(O)cc(OC)c(O)c1C)C2`, the Potency entry was “inactive”.
